From PubChem BioAssay (NCATS)
“And” between values parts separate entries of the source, which are not always exact repeats. Equal values may be shown once. Results filed as inconclusive are left out. The source made the active and inactive calls. Calls follow the shape of the dose curve; as a rule, active = well fitted inhibition curve with a large enough effect; inconclusive = small, poorly fitted or top-dose-only effect; inactive = flat fitted curve, though single readings scatter.

Assays:
PC15 = assay: qHTS profiling for inhibitors of Plasmodium falciparum proliferation (AID 504749); conditions: P. falciparum in erythrocytes, SYBR Green DNA, 72 h; series mostly up to 28.7 µM
Summary of the method: (§1)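 Infected RBCs, 0.3% parasitemia/2.5% Hct final; cpd 72 h, 37 C, 5% CO2; lysis buffer with saponin/triton/SYBR Green I, o/n RT dark; FI 485/535; norm. to artemisinin (0.29 uM) and DMSO.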

PC26 = assay: as above; conditions: P. falciparum in erythrocytes, SYBR Green DNA, 72 h; series mostly up to 28.7 µM
Summary of the method: as §1

PC49 = assay: as above; conditions: P. falciparum in erythrocytes, SYBR Green DNA, 72 h; series mostly up to 28.7 µM
Summary of the method: as §1

SC27B = assay: as above; conditions: P. falciparum in erythrocytes, SYBR Green DNA, 72 h; series mostly up to 28.7 µM
Summary of the method: as §1

TAB109 = assay: as above; conditions: P. falciparum in erythrocytes, SYBR Green DNA, 72 h; series mostly up to 28.7 µM
Summary of the method: as §1

TAB113 = assay: as above; conditions: P. falciparum in erythrocytes, SYBR Green DNA, 72 h; series mostly up to 28.7 µM
Summary of the method: as §1

TAB165 = assay: as above; conditions: P. falciparum in erythrocytes, SYBR Green DNA, 72 h; series mostly up to 28.7 µM
Summary of the method: as §1

W2 = assay: as above; conditions: P. falciparum in erythrocytes, SYBR Green DNA, 72 h; series mostly up to 28.7 µM
Summary of the method: as §1

HEK293 = assay: Cytotoxic Profiling of Annotated Libraries Using Quantitative High-Throughput Screening (AID 1296008); conditions: Five cell lines viability, CellTiter-Glo ATP luminescence, 48-72 h; max response: active compounds read low
Summary of the method: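 Cytotoxicity was measured as CellTiter-Glo ATP luminescence, read after 10 min at room temperature. Compound treatment of the cells lasted 48 or 72 hr at 37 degrees Celsius in a qHTS format.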

Measured: Potency
Also: nearly all actives have a fitted effect of over 60% in size.
Potency is read from the fitted curve at half-maximal effect.

N#Cc1ccc(C(c2ccc(C#N)cc2)n2cncn2)cc1
not listed: HEK293
inactive: all other assays above

CCOC(=O)C1=C[C@@]2(CC)CCCN3CCc4c(n1c1ccccc41)[C@H]32
active: PC26 15.1 µM | W2 4.78 µM

Cc1cc(Nc2nc(N[C@@H](C)c3ncc(F)cn3)ncc2Cl)n[nH]1
active: HEK293 7.31 µM

CC(=O)NC(C)c1ccc(Oc2ccc(OC(C)C)cc2)cc1 (stereo unspecified)
active: HEK293 14.8 µM

Nc1nc2c(ncn2COCCO)c(=O)[nH]1
not listed: HEK293
inactive: all other assays above

Cc1cc2c(C(C)C)c(O)c(O)c(C=O)c2c(O)c1-c1c(C)cc2c(C(C)C)c(O)c(O)c(C=O)c2c1O
active: HEK293 23.5 µM

CCOC(=O)N1CCC(=C2c3ccc(Cl)cc3CCc3cccnc32)CC1
active: PC15 11.2 µM | PC26 12 µM | PC49 4.47 µM | SC27B 6.31 µM | TAB165 2.51 µM | W2 8.49 µM | HEK293 18.7 µM and 18.8 µM
inactive: TAB109

OC[C@H](Cc1ccccc1)Nc1nc(Oc2ccc3c(c2)CCC3)nc2c1ncn2Cc1ccc(-c2ccccc2)cc1
active: HEK293 8.33 µM

CCn1c(-c2nonc2N)nc2c(C#CC(C)(C)O)ncc(OC[C@H]3CCCNC3)c21
active: HEK293 0.0469 µM

NC(=O)C1CCCc2c1[nH]c1ccc(Cl)cc21 (stereo unspecified)
active: HEK293 5.9 µM

O=c1ncn2nc(Sc3ccc(F)cc3F)ccc2c1-c1c(Cl)cccc1Cl
active: HEK293 13.2 µM

Cc1ccc(N(CC2=NCCN2)c2cccc(O)c2)cc1
not listed: HEK293
inactive: all other assays above
